14 molecules from PubChem BioAssay (NCI) can be followed below.

About 83,000 compounds went through this panel and 20% of them were active in at least one assay; those are over-represented in the sample as a whole.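 Assay: single dose, 48 h. Readout: percent growth (0 = no net growth; negative = cell death). Active: <10.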 Values without a mark were called inactive. Activity calls are given as the source filed them.

What all share (assay): NCI-60 one-dose screen, 48 h (100 = growth as untreated, 0 = no growth, -100 = all killed)
What all share (details): 10 µM

Assay [1] deals with NCI-H23 lung.
Assay [2] has as its system NCI-H226 lung.
The test system of assay [3] is NCI-H322M lung.
Assay [4] has as its system HOP-62 NSCLC.
Assay [5] has as its system NCI-H460 lung.
For assay [6], the system named is HOP-92 NSCLC.
In assay [7] the test system is NCI-H522 lung.
Assay [8] relates to A549/ATCC NSCLC.
The test system of assay [9] is 786-0 renal.
Assay [10] has as its system COLO 205 colon.

With `CC(=O)Nc1ccc2c(c1)C(N1CC3CCC(CC3)C1)c1ccccc1-2` (stereo not given), the growth is 90.7% in [1]; 85% in [2]; 115% in [3]; 96.5% in assay [4]; 64.3% in [5]; 64.2% in [6]. The growth in [7] was 108%; in [8], 85.9%; in assay [9], 92.5%; in assay [10], 68.6%.
On to `COc1cc(OC)cc(N2CCN(C(=O)Nc3nc4cc(F)ccc4nc3OC)CC2)c1`, for which the growth in [1] is 20.4%; in assay [2] it was 43.3%; in [3], 29.3%; in assay [4], 34.7%; in assay [5], 5% (active); in [6], 39.8%. Moreover, the growth in [7] is -3.96% (active); in assay [8], 19.8%; in [9], 15%; in [10], -65.4% (active).
As for `O=C1/C(=C/c2ccc(O)cc2)Cc2ccc(Cl)cc21`, the growth was 69.5% in assay [1]; 68.1% in assay [2]; 84.9% in assay [3]; 95.3% in [4]; 84.4% in assay [5]; 77.3% in assay [6]. Besides, the growth in assay [7] is -38.8% (active); in assay [8] it was 85.9%; in [9], 92.2%; in assay [10], 120%.
In the case of `CCCCC(CC#N)(CCC)CCC`, the growth in assay [1] is 105%; in assay [2] it was 109%; in assay [3] it was 95.6%; in [4] it was 116%; in assay [5] it was 109%; in assay [6] it was 99.7%. Also, the growth in assay [7] is 97.5%; in assay [8], 94.4%; in assay [9], 95.5%; in [10], 106%.
For `Cc1ccc([P+](Cc2ccccc2)(c2ccccc2)c2ccccc2)cc1`, the growth was 12.4% in assay [1]; 28.3% in [2]; 16.2% in assay [3]; 23.7% in assay [4]; 12.4% in assay [5]; -25.3% (active) in assay [6]. The growth in assay [7] is -21.6% (active); in assay [8] it was 18.1%; in assay [9] it was 21.3%; in assay [10] it was -68.9% (active).
Take `COc1cc2ccnc(C=O)c2cc1OC`: the growth is 83.5% in assay [1]; 101% in assay [2]; 87.5% in [3]; 89.7% in assay [4]; 107% in assay [5]; 51.2% in assay [6]. Moreover, the growth in assay [7] is 68.4%; in assay [8], 101%; in [9], 99.9%; in assay [10], 92.9%.
As to `CC1(CO)CCCC12OCCO2` (stereo not given), the growth in assay [1] was 106%; in assay [2], 99.7%; in assay [3], 107%; in [4], 100%; in [5], 105%; in assay [6], 120%. Moreover, the growth was 93% in assay [7], 101% in assay [8], 102% in [9] and 114% in [10].
As to `Cc1ccc(S(=O)(=O)Nc2cccc3[nH]c(C(F)(F)F)nc23)cc1`, the growth in assay [1] is 39.5%; in [2], 68.4%; in [3], 36.4%; in assay [4], 36.4%; in assay [5] it was 7.86% (active); in [6] it was -3.66% (active). Further, the growth in assay [7] is -6.23% (active); in assay [8], 24%; in assay [9] it was 47.7%; in assay [10], -21.6% (active).
For `CCOc1cc(Br)c(C(C)NC(=O)c2cccc(OC)c2)cc1OCC` (stereo not given), the growth in assay [1] is 79.7%; in assay [2], 89.2%; in assay [3] it was 94.3%; in [4], 87.3%; in assay [5], 78.1%; in assay [6], 8.9% (active). The growth is 83.6% in assay [7], 76.6% in assay [8], 68.1% in [9] and 23.8% in [10].
On to `CCOC(=O)[C@@H](Cc1ccccc1)NC(=O)c1[nH]c2ccc(Cl)cc2c(=O)c1C`, for which the growth in [1] was 99.7%; in assay [2], 107%; in assay [3], 97.7%; in assay [4], 92.3%; in [5] it was 103%; in assay [6] it was 100%. Further, the growth in assay [7] is 71.8%; in [8] it was 84.1%; in assay [9], 97.4%; in assay [10] it was 111%.
Turning to `Nc1c(CNCc2nnn(Cc3ccccc3)c2N)nnn1Cc1ccccc1`, the growth in assay [1] was 103%; in [2], 100%; in assay [3], 100%; in assay [4], 98.9%; in assay [5], 103%; in assay [6], 90.3%. For the same molecule, the growth in assay [7] was 102%; in [8], 101%; in assay [9], 102%; in assay [10] it was 114%.
For `COc1ccc2nc(/C=C/c3ccc(N(C)C)cc3)sc2c1`, the growth in [1] is 89.5%; in [2], 99.5%; in [3], 99.6%; in assay [4] it was 108%; in assay [5], 110%; in assay [6], 93.3%. Besides, the growth in assay [7] is 90.6%; in assay [8] it was 105%; in assay [9], 93%; in [10], 145%.
Take `FC(F)(F)c1ccc(-c2cnc(Cl)nc2NC2CCCCCC2)cc1`: the growth in [1] was 25.8%; in assay [2], 42.1%; in assay [3] it was 71.1%; in assay [4], 33.4%; in [5] it was 25.8%; in assay [6], -28.4% (active). The growth in [7] was -6.08% (active); in [8], 17.4%; in [9], 40.1%; in assay [10], 22%.
Regarding `Cc1ccc(-c2cc(C(=O)Nc3ccc(S(=O)(=O)N4CCCCC4)cc3)[nH]n2)c(O)c1`, the growth in assay [1] is 55.4%; in assay [2], 76.5%; in assay [3] it was 89.3%; in assay [4] it was 90.7%; in assay [5], 51.6%; in [6], 56.1%. For the same molecule, the growth in assay [7] is 72.1%; in assay [8], 52.2%; in [9] it was 62.3%; in assay [10], 55.3%.
